# Source: the supplement of paper PMC10849652
# Targets with a hit are over-represented here; the source holds about 7,900 in all. About 0.6% of all pairs of compound and target were hits.
# Compound: c1cn2cc(-c3ccc4cn[nH]c4c3)nc(Nc3ccc(N4CCOCC4)cc3)c2n1 [entospletinib]
# Assay: log2 fold change, soluble protein after heating vs DMSO (PISA); higher = thermal stabilisation; K562 cells, 10 uM, 30 min; active = over 0.2 and 3.5 SD of the protein, either way, in both replicates (recomputed)
# How it was run: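 Quantification of soluble protein used TMTpro 16plex LC-MS/MS, with channel sums equalised. Samples were the supernatant after 21,000xg for 90 min of pooled aliquots from K562 cells (2×10^6 cells/mL) treated with 10 μM compound for 30 min, heated for 3 min over 48°C-58°C, and extracted in PBS with 0.5% NP-40 at 4°C. Values, from duplicates, describe thermal stability against control samples on a log2 fold-change scale.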
# UniProt P06737, sequence (P06737 whole entry, looked up): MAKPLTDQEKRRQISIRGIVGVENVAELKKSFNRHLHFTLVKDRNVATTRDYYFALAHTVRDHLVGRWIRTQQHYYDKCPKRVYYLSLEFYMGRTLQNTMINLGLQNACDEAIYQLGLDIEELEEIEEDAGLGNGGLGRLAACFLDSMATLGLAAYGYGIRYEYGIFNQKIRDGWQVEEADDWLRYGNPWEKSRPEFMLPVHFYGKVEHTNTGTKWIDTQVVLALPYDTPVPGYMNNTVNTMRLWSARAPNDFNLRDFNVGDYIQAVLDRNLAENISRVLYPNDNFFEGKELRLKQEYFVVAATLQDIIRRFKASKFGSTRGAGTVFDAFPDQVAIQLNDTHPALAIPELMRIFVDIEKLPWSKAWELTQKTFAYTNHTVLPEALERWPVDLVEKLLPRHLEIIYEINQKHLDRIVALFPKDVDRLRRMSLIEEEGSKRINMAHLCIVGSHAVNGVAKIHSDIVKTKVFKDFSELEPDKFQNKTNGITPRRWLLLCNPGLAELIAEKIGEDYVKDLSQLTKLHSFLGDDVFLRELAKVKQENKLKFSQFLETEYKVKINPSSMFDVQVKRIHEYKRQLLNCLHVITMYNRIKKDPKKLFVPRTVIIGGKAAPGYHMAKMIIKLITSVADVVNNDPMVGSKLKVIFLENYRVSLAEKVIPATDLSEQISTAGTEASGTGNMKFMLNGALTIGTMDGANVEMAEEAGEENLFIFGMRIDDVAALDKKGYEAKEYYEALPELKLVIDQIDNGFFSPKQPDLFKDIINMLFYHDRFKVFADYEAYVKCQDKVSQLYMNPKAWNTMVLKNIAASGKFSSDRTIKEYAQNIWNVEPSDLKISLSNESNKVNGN
# UniProt Q9H0R6, sequence (Q9H0R6 whole entry, looked up): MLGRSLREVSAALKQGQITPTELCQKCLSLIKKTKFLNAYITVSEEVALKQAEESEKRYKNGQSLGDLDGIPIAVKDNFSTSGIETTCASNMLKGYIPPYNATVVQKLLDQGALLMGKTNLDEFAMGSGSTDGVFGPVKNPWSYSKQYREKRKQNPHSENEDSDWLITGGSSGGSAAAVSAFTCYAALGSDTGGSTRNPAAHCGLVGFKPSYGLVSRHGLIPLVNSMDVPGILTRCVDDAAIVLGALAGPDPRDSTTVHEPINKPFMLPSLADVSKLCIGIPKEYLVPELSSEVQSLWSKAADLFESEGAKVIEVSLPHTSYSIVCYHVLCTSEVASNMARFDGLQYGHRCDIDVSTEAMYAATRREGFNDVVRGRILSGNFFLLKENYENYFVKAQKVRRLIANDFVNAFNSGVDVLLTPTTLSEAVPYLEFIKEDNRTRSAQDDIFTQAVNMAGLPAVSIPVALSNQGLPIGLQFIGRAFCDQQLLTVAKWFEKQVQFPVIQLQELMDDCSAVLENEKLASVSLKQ
# UniProt Q86TP1, sequence (Q86TP1 whole entry, looked up): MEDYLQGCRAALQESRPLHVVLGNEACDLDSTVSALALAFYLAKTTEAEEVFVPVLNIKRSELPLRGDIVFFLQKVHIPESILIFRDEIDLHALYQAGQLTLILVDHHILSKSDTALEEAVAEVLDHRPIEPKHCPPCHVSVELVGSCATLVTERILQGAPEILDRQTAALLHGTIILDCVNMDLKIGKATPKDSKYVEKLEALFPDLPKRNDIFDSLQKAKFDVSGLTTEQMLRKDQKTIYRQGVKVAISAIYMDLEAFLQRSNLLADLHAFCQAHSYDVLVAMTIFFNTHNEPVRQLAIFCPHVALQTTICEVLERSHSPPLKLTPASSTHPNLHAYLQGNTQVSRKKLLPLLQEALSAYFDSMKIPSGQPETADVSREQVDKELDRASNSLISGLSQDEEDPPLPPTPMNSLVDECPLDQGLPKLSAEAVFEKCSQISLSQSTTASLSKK
# UniProt Q9BTU6, sequence (Q9BTU6 whole entry, looked up): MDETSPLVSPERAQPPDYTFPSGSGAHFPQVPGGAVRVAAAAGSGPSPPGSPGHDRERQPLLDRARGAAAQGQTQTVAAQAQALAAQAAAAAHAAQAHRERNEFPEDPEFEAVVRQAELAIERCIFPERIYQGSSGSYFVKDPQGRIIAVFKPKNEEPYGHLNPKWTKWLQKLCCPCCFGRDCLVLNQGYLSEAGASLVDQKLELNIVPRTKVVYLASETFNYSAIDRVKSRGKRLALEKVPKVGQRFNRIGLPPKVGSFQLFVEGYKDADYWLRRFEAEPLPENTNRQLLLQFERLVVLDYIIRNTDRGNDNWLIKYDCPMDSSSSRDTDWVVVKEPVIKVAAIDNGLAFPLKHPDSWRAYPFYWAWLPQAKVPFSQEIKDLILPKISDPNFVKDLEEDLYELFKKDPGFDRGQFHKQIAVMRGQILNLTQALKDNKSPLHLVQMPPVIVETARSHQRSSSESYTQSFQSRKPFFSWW
# UniProt P42338, sequence (P42338 whole entry, looked up): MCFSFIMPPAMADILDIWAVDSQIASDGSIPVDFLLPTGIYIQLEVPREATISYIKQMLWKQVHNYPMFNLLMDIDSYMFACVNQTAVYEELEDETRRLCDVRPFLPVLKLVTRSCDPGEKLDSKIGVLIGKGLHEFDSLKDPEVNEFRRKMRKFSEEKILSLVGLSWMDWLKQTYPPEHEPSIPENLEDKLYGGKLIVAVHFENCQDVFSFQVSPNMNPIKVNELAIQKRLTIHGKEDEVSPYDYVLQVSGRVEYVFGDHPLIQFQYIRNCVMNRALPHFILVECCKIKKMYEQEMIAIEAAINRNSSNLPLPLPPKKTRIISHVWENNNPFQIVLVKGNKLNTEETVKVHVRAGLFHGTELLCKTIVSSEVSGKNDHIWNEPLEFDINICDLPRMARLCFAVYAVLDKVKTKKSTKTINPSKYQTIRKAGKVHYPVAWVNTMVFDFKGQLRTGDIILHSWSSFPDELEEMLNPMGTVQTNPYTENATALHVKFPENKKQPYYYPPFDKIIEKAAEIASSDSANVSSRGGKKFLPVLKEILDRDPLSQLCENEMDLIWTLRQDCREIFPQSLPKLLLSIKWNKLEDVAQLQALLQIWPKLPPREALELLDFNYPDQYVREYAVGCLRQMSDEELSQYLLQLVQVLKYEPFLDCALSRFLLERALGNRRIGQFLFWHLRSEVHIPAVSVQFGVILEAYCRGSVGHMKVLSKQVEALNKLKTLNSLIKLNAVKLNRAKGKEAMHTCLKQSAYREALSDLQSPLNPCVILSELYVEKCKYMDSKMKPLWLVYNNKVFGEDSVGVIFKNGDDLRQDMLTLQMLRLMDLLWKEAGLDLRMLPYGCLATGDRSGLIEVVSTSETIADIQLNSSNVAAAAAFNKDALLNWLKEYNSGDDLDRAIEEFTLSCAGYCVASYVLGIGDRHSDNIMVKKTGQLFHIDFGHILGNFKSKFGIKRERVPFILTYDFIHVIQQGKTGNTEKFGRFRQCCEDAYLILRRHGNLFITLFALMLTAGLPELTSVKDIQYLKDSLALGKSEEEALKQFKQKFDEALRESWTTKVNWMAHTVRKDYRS
# UniProt P53609, sequence (P53609 whole entry, looked up): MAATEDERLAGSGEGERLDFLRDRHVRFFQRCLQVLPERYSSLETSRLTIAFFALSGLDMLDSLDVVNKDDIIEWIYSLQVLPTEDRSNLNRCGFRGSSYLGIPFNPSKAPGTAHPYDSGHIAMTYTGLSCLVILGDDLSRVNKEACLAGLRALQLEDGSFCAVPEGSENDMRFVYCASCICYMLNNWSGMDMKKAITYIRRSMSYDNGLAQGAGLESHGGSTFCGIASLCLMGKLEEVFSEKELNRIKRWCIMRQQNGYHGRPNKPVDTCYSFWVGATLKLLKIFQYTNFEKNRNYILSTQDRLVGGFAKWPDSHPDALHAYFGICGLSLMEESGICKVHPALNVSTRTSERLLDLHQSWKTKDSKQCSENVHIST
# UniProt Q99541, sequence (Q99541 whole entry, looked up): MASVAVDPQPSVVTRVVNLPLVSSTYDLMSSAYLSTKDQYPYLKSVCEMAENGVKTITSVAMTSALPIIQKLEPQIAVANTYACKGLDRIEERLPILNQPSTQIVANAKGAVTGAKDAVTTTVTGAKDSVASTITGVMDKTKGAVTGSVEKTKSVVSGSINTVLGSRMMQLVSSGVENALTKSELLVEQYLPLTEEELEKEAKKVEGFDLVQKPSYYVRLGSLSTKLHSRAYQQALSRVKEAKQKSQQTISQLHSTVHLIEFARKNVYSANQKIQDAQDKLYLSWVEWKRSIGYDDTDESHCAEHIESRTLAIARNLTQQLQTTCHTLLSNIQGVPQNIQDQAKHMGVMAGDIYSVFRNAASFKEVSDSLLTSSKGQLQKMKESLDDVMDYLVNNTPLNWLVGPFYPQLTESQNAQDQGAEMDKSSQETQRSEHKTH
# UniProt Q93096, sequence (Q93096 whole entry, looked up): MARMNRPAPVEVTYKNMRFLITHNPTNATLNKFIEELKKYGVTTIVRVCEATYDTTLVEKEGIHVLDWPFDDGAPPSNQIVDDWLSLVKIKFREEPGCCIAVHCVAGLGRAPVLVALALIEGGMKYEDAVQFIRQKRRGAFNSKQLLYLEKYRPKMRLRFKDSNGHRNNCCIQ
# UniProt P35998, sequence (P35998 whole entry, looked up): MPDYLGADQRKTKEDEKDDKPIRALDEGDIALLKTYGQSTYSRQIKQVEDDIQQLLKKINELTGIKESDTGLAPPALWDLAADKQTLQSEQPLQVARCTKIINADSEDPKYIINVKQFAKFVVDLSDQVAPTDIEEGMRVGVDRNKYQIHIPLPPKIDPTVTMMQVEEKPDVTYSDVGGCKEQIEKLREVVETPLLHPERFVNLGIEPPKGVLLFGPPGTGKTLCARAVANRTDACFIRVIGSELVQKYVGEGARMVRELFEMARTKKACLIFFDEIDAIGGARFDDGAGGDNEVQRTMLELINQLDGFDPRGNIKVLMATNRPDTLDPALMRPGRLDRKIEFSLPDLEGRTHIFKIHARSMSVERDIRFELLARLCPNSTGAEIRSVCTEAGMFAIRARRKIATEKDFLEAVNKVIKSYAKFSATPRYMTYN
# UniProt Q9Y244, sequence (Q9Y244 whole entry, looked up): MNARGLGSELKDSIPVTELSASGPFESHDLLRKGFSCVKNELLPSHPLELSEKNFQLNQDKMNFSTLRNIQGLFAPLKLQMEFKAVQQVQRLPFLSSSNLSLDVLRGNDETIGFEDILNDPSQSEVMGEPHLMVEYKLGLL
row,Target,log2 fold change
1,PARN (UniProt O95453),-0.06 (inactive)
2,PLBD1 (UniProt Q6P4A8),0.011 (inactive)
3,PRPF3 (UniProt O43395),-0.08 (inactive)
4,PTGR2 (UniProt Q8N8N7),0.043 (inactive)
5,PRUNE1 (UniProt Q86TP1),0.029 (inactive)
6,PSMD11 (UniProt O00231),0.017 (inactive)
7,PTP4A1 (UniProt Q93096),0 (inactive)
8,PEF1 (UniProt Q9UBV8),0.023 (inactive)
9,PLIN2 (UniProt Q99541),0.043 (inactive)
10,PSMA3 (UniProt H0YJ03),-0.059 (inactive)
11,PSMD9 (UniProt O00233),-0.034 (inactive)
12,PDS5B (UniProt Q9NTI5),-0.055 (inactive)
13,PIK3CB (UniProt P42338),0.033 (inactive)
14,PRKAR1B (UniProt P31321),0.231 (inactive)
15,PGGT1B (UniProt P53609),-0.037 (inactive)
16,PRPF40A (UniProt O75400),0.057 (inactive)
17,PSMC2 (UniProt P35998),0.02 (inactive)
18,PDIK1L (UniProt Q8N165),0.06 (inactive)
19,PRMT3 (UniProt O60678),-0.036 (inactive)
20,POLR2D (UniProt O15514),0.162 (inactive)

row,Target,log2 fold change
1,PCNT (UniProt O95613),0.14 (inactive)
2,PTRHD1 (UniProt Q6GMV3),0.064 (inactive)
3,PLEKHM2 (UniProt Q8IWE5),-0.051 (inactive)
4,PXK (UniProt Q7Z7A4),0.009 (inactive)
5,PRKACA (UniProt P17612),0.007 (inactive)
6,PMM1 (UniProt Q92871),-0.415 (active)
7,PDSS2 (UniProt Q86YH6),-0.152 (inactive)
8,PI4K2A (UniProt Q9BTU6),-0.011 (inactive)
9,PCBP2 (UniProt F8VRH0),-0.004 (inactive)
10,POMP (UniProt Q9Y244),-0.015 (inactive)
11,PYGB (UniProt P11216),-0.156 (inactive)
12,PYGL (UniProt P06737),-0.088 (inactive)
13,POLR3K (UniProt Q9Y2Y1),0.113 (inactive)
14,POP1 (UniProt Q99575),0.027 (inactive)
15,PRIM2 (UniProt P49643),0 (inactive)
16,PCYT1A (UniProt P49585),0.017 (inactive)
17,QRSL1 (UniProt Q9H0R6),-0.008 (inactive)
18,POLB (UniProt P06746),-0.156 (inactive)
19,POLR1A (UniProt O95602),-0.057 (inactive)
